Sampled rows, rich in hits. Any-hit rate of the full collection: about 1.7%.
PTHR1 ag: activates the human parathyroid hormone receptor PTHR1. Q03431. HEK293 GP2 PTHR1 cells, GloSensor cAMP luminescence, 1 h. Potency, µM (doses to about 115 µM), for the others: top-dose activation, usual class: activators. 410,000 tested, 0.075% active; note: nearly all actives have a fitted effect of over 55% in size
Target sequence (Q03431 whole entry, looked up): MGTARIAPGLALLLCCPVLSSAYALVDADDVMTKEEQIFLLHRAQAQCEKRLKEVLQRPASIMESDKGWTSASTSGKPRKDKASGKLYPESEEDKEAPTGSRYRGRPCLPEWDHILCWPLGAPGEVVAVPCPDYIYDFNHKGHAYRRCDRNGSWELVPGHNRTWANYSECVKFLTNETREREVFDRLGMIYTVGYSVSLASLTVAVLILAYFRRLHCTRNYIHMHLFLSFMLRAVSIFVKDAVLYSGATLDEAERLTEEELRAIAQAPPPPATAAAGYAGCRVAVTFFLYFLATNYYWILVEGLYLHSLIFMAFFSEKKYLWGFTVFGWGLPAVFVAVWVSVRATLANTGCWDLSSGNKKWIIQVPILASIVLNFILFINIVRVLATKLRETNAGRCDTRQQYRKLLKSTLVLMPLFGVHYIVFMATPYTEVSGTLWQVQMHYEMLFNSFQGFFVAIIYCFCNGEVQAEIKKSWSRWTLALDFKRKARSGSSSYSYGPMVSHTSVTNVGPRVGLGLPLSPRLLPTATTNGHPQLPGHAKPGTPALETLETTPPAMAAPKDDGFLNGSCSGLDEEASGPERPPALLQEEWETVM
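HEK-293-derived GP2 cells expressing PTHR1 and a GloSensor cAMP reporter, 3,000/well, plated overnight, given luciferin plus IBMX (each 0.5 mM as added) for 1 h at 37 °C, then compound for 1 h at 37 °C. Luminescence was read after 15 min at room temperature.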
GLP1R cytotox: cytotoxic in the GLP-1 receptor inverse agonist counter-screen; HEK293 cAMP-luciferase reporter cells, luminescence, 24 h; Potency, µM (highest dose often 38.3 µM), for inactives: top-dose activity change, negative = inhibition, usual class: inhibitors; 410,000 tested, 0.13% active; AID 624418;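 note: loss of luciferase light is scored as toxicity; % is set by controls: 0 for no effect and ±100 for the full control effect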
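A 23 nL compound transfer followed 12 hours of cell culture at 37 deg C; exposure then lasted 24 hr. Luciferase assay detection reagent was dispensed and plates read for luminescence after a 12 min room-temperature wait.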
GLP1R ag: activates the human GLP-1 receptor. HEK293 GLP-1R CRE-luciferase, luminescence, 4-6 h; cells express a hypersensitive GLP-1R form. Potency, µM (series often up to 45.6 µM), inactives show at the top dose activation, most hits filed as activators. 380,000 tested, 0.007% active. AID 624172; note: % of control where 0% means no effect
GLP1R inv ag: inverse agonists of human GLP-1 receptor; HEK293 GLP-1R CRE-luciferase, luminescence, 24 h; GLP-1R form is constitutively active; AID 624417; Potency, µM (highest dose often 38.3 µM), without a hit: at the top dose activity change, negative = inhibition, actives largely listed as inhibitors; 410,000 tested, 1.6% active; note: % is set by controls: 0 for no effect and ±100 for the full control effect; nearly all actives have a fitted effect of over 55% in size
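Assay principle: reduced luminescence from a cAMP-responsive reporter in HEK293 cells co-expressing a constitutively active GLP-1R. Conditions: 24 hr compound incubation, 37 deg C, 5% CO2.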
* = called active by the depositor; [ ] = remark or other dose. Calls come from the whole dose curve; as a rule, active = well fitted curve in the direction sought with a large enough effect; inconclusive = small, poorly fitted or top-dose-only effect, or another doubt; inactive = no such curve, though single readings can be large; an effect the other way counts as inactive or inconclusive. Potency is the fitted concentration of half-maximal effect.

Results for c1ccc(N2CCN(c3nc(NCc4ccco4)c4ccccc4n3)CC2)cc1 ?
PTHR1 ag: -32%[57.5 µM]; GLP1R cytotox: inconclusive; GLP1R ag: -4%; GLP1R inv ag: 7.1µM*

How did C=C1C(=O)O[C@@H]2C[C@@H](C)[C@@H]3C=CC(=O)[C@@]3(C)[C@@H](O)[C@H]12 do in these assays?
PTHR1 ag: -54%; GLP1R cytotox: inconclusive; GLP1R ag: -10%; GLP1R inv ag: 2.5µM*

Results for CN(CC(O)CON=C1c2ccccc2-c2ccccc21)S(=O)(=O)c1ccc(Br)cc1 (configuration not stated) ?
PTHR1 ag: -10%; GLP1R cytotox: inconclusive; GLP1R ag: -2%; GLP1R inv ag: inconclusive

Results for O=C1c2ccccc2C(=O)c2ccccc21 ?
GLP1R ag: 23%

How did CN1CCN(CCCN2c3ccccc3Sc3ccc(C(F)(F)F)cc32)CC1 do in these assays?
PTHR1 ag: -11%; GLP1R cytotox: inconclusive; GLP1R ag: -1%; GLP1R inv ag: 8.9µM*

How did COc1ccc(CCNCc2ccc(SC)cc2)cc1 do in these assays?
PTHR1 ag: inactive; GLP1R cytotox: 4%; GLP1R ag: -3%; GLP1R inv ag: -18%

Results for COc1ccccc1CNc1nc(NCc2ccccc2OC)c2sccc2n1 ?
PTHR1 ag: -43%; GLP1R cytotox: inconclusive; GLP1R ag: -3%; GLP1R inv ag: 11µM*

What do the screens show for `Cc1ccc(N2C(=O)/C(=C/N3CCN(C(=O)c4ccco4)CC3)C(=O)NC2=S)cc1C`?
PTHR1 ag: inactive; GLP1R cytotox: -24%; GLP1R ag: -3%; GLP1R inv ag: -9%

How did COc1ccc(NC(=O)C(c2ccccc2)n2c(=O)c(-c3cc4ccccc4[nH]3)nc3ccccc32)cc1 (configuration not stated) do in these assays?
PTHR1 ag: inactive; GLP1R cytotox: inactive; GLP1R inv ag: inconclusive

Results for COc1ccc(CN2CCN(c3ncnc4sc5c(c34)CCCC5)CC2)cc1F ?
PTHR1 ag: -33%; GLP1R cytotox: -3%; GLP1R inv ag: -9%

How did COc1ccc(CS(=O)(=O)/C(Cl)=C(/Cl)C(=O)Nc2ccc(OC)nc2)cc1 do in these assays?
PTHR1 ag: -13%[57.5 µM]; GLP1R cytotox: 11µM*; GLP1R ag: -32%; GLP1R inv ag: inconclusive

How did CCOP(=O)(CCP(=O)(OCC)OCC)OCC.C[CH2][Sn]([Cl])([Cl])[CH2]C do in these assays?
PTHR1 ag: -38%; GLP1R cytotox: 13µM*; GLP1R ag: -7%; GLP1R inv ag: inconclusive

Results for O=C(CF)NC(Nc1cccc2cccnc12)C(Cl)(Cl)Cl (configuration not stated) ?
PTHR1 ag: inactive; GLP1R cytotox: 1%; GLP1R ag: 2%; GLP1R inv ag: 10µM*

How did O=C(c1cc(F)ccc1F)C1CCCN(Cc2cccc(Cl)c2)C1 (configuration not stated) do in these assays?
PTHR1 ag: -29%; GLP1R cytotox: 6%; GLP1R ag: 11%; GLP1R inv ag: 10µM*

What do the screens show for `CCOC(=O)[C@]12Cc3cc(C)ccc3[C@H]1N(Cc1ccccc1)C(=O)c1ccccc12`?
PTHR1 ag: -23%; GLP1R cytotox: 1%; GLP1R ag: -1%; GLP1R inv ag: inconclusive

How did CCN(CC)C(=O)c1ccc(NC(=O)COc2ccc(-c3nn(C)c(=O)c4ccccc34)cc2)cc1 do in these assays?
PTHR1 ag: -32%; GLP1R cytotox: 7%; GLP1R ag: 13%; GLP1R inv ag: 141%

How did O=c1cc(CSc2ccc(Cl)cc2)nc(-c2ccccn2)[nH]1 do in these assays?
PTHR1 ag: -42%; GLP1R cytotox: inconclusive; GLP1R ag: 7%; GLP1R inv ag: inconclusive

Results for C=CCN1C(=O)/C(=C/c2ccc(O)c(OC)c2)S/C1=N/c1nccs1 ?
PTHR1 ag: 0%; GLP1R cytotox: 60%; GLP1R ag: 21%; GLP1R inv ag: 28%

How did COc1ccccc1-c1ncn(Cc2cccc(-c3ccccc3)c2)c1CC(C)C do in these assays?
PTHR1 ag: -36%; GLP1R cytotox: inconclusive; GLP1R ag: -3%; GLP1R inv ag: inconclusive

What do the screens show for `Cc1ccc(Cl)cc1N1CCN(C(=O)C2CCCN(S(=O)(=O)c3ccc(Br)s3)C2)CC1` (configuration not stated)?
PTHR1 ag: -23%; GLP1R cytotox: 3%; GLP1R inv ag: inconclusive

Results for CCOc1cc(CNCCc2c[nH]c3ccccc23)cc(Cl)c1OCC ?
PTHR1 ag: inactive; GLP1R cytotox: inconclusive; GLP1R ag: -5%; GLP1R inv ag: 11µM*

What do the screens show for `CC12CCC(=O)CC1CCC1C2CCC2(C)C1CCC2(C)O` (configuration not stated)?
GLP1R ag: -7%

Results for CCC(=O)O[C@@](Cc1ccccc1)(c1ccccc1)[C@H](C)CN(C)C ?
GLP1R ag: -7%[96 µM]

How did O=C(CCl)Nc1cc(S(=O)(=O)N2CCCCCC2)ccc1Cl do in these assays?
PTHR1 ag: -19%; GLP1R cytotox: 11µM*; GLP1R ag: -5%; GLP1R inv ag: inconclusive

How did Cc1ccc(N(CCC#N)C(=O)CCl)cc1C do in these assays?
PTHR1 ag: -4%; GLP1R cytotox: inconclusive; GLP1R ag: -1%; GLP1R inv ag: 2.8µM*

Results for O=c1nc(/C=C/c2ccc(Cl)cc2Cl)cc(C(F)(F)F)[nH]1 ?
PTHR1 ag: -32%; GLP1R cytotox: -7%; GLP1R ag: -4%; GLP1R inv ag: 4µM*

Results for CO[C@@H](COC(N)=O)C1=C(N2CC2)C(=O)C(C)=C(N2CC2)C1=O ?
GLP1R ag: -1%

What do the screens show for `CC(=O)Oc1ccc(-c2ccc(C(=O)Nc3cccc(S(=O)(=O)N4CCOCC4)c3)cc2)cc1`?
PTHR1 ag: -51%; GLP1R cytotox: inconclusive; GLP1R ag: 0%; GLP1R inv ag: 1.4µM*

How did CC(C)CCn1c(N)c(C(=O)OCC2CCCO2)c2nc3ccccc3nc21 (configuration not stated) do in these assays?
PTHR1 ag: -25%[57.5 µM]; GLP1R cytotox: 254%; GLP1R ag: 0%; GLP1R inv ag: 4µM*

How did Cc1cccc(NC(=O)c2oc3ccccc3c2NC(=O)c2cc(=O)c3cc(Cl)ccc3o2)c1 do in these assays?
PTHR1 ag: -11%; GLP1R cytotox: 63%; GLP1R inv ag: 3%

How did CC1(O)CCC2C3CCC4=CC(=O)CCC4(C)C3(F)C(O)CC21C (configuration not stated) do in these assays?
GLP1R ag: 10%
